Screens: PubChem, several laboratories
PrPC TRFRET: inhibitors of human cell surface prion protein PrPC | TR-FRET read-out | inhibition, % at 13.8 µM | actives 0.43% (n = 370,000) | AID 720596; in the data active means inhibition above about 24%; further: 0% = median of the test wells and 100% = reference compound wells
BJeLR viability: BJeLR cell viability loss. BJeLR (HRASV12) viability, CellTiter-Glo ATP luminescence, 48 h. actives 0.17% (n = 300,000). AID 1554. inhibition, % (concentration not given with the values); in the data active means inhibition above about 50%; inconclusive means no clear call, values can overlap the other calls
DUSP3 inh: blocks human VHR1 dual specificity phosphatase. AID 1654. actives 0.52% (n = 290,000). recombinant VHR phosphatase, pNPP absorbance. inhibition, % at 13.3 µM. P51452; in the data active means inhibition above about 50%
Target sequence (P51452 whole entry, looked up): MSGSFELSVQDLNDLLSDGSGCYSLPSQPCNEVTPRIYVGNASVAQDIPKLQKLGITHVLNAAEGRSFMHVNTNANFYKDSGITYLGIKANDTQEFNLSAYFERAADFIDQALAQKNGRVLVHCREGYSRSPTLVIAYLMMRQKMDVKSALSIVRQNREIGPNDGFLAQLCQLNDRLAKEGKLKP
PrP UTR inh: suppresses PrP 5' UTR mRNA reporter expression; cell-based PrP 5' UTR mRNA reporter, plate reader; actives 0.35% (n = 340,000); inhibition, % (test concentration not listed); in the data active means inhibition above about 52%; further: 0 = median of the neutral control wells
PfHsp40 yeast: rescue of PfHsp40-mediated yeast toxicity; AID 504582; growth rescue, % at 12.5 µM; actives 0.68% (n = 340,000); S. cerevisiae expressing PfHsp40, growth rescue, ATP luminescence; in the data active means growth rescue above about 28%, passing the limit was not always enough; inconclusive means no clear call, values can overlap the other calls;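 further: yeast W303a lacking pdr1 and pdr3 grown in galactose medium; growth measured after three days at 30 °C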
MazEF act: activators of E. coli MazEF toxin-antitoxin RNase; activation, % at 20 µM; AID 504720; actives 0.32% (n = 350,000); FAM/BHQ RNA-DNA oligo cleavage fluorescence, 5 h; P0AE70; in the data active means activation above about 50%
Target sequence (P0AE70 whole entry, looked up): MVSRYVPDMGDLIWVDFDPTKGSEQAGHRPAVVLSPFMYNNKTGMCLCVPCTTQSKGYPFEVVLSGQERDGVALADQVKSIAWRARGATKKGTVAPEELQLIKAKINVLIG
* marks the source's active call; other numbers are inactive results; u = inconclusive; x = not tested or not shown. Compounds with a hit are over-represented: about 2.1% of the library has one in this group of screens.

SMILES	PrPC TRFRET	BJeLR viability	DUSP3 inh	PrP UTR inh	PfHsp40 yeast	MazEF act
COC(=O)[C@]12C[C@H](CC(=O)N3CCCC3)C(=O)N(Cc3ccco3)C1=C[C@H](COCc1ccccc1)O[C@@H]2C	-4.9	x	x	x	x	x
C=CCNC(=O)c1onc(CSc2ccccc2)c1C(=O)O	-3.3	-1.6	12.3	-23.1	0.5	6.1
CC(=O)Nc1sc(C)c(C)c1C(=O)OCC(=O)N(CCC#N)c1cc(C)cc(C)c1	-3.6	x	x	-25.0	-0.5	2.1
COc1cc(C)ccc1OCc1cc(C(=O)N(Cc2nccn2C)C(C)C)no1	-12.4	-3.9	52.5*	-120.2	-0.5	13.2
CCOC(=O)C1(C)CCCN(C(=O)c2ccc(F)cc2Cl)C1 (stereo not drawn)	4.0	x	x	x	x	x
CCOc1ccc2nc(NCCNC(=S)NCCCN(C)C)c(C#N)cc2c1	-15.6	3.2	25.2	17.7	-0.5	0.5
CNC(=O)c1cc2c(cn1)[nH]c1ccccc12	-2.4	-0.7	x	-60.3	60.1*	1.9
O=C(O)c1c2c(nc3ccc(S(=O)(=O)N4CCC(C(=O)NCc5ccccc5Cl)CC4)cc13)CCCC2	-9.5	-14.0	-12.2	-16.3	0.1	-9.5
O=C(Cn1nnc(-c2ccccc2F)n1)Nc1ccc(Cl)cc1	1.5	x	x	x	x	x
COc1ccccc1NC(=O)/C(=N/OCc1ccc(F)cc1)C(C)=O	-4.9	-9.8	14.4	-11.1	-0.2	74.6*
Cc1cc(C)nc(NS(=O)(=O)c2ccc(NC(=O)c3cccs3)cc2)n1	-3.3	-4.3	3.5	-10.1	1.8	-9.6
Cc1ccccc1OCC(O)Cn1c2ccccc2c2ccccc21 (stereo not drawn)	3.6	1.1	6.8	-16.5	111.5*	-6.5
COc1ccc(Cc2c(-c3ccc(F)cc3)nc3ccc(Cl)cn23)c(C)c1	-1.6	x	x	x	x	x
NC(=O)c1ccc(-c2nnn(CC(=O)N(C3CCCC3)C3CCS(=O)(=O)C3)n2)cc1 (stereo not drawn)	-2.3	x	x	-14.9	0.2	10.5
O=C(OCC#CCSc1nnc(-c2cccc3ccccc23)o1)c1ccccc1F	5.6	x	x	x	x	x
CC(=O)c1cn(Cc2ccc(C#N)cc2)c2ccccc12	-3.3	-3.1	21.7	-10.6	-1.7	-9.2
N#CC1(N2CCN(C(=O)c3ccccc3)CC2)CCCCC1	-0.9	-5.6	53.9*	-12.0	-0.7	5.4
Cc1ccc(Nc2nc(N)nc(CCl)n2)c(C)c1	-7.2	121.0*	13.3	-58.4	-1.5	1.0
C[C@@H](N)C(=O)NC[C@H]1O[C@@H](n2cnc3c(N)ncnc32)[C@H](O)[C@@H]1O	x	x	x	-21.6	-1.1	2.2
COc1ccc(-c2sc3ccc(OC)cc3c2C#CCCO)cc1	x	-0.1	16.6	-35.0	46.2*	-12.3
CCOC(=O)c1sc(N2N=C(C)C(N=Nc3cccc(C)c3)C2=O)nc1C (stereo not drawn)	10.1	-2.1	55.2*	-12.2	-1.1	4.0
C=C1C(=O)[C@@]23[C@H](O)C[C@@H]4C(C)(C)CC[C@H](O)[C@]4(C)[C@@H]2C[C@H](O)[C@@H]1[C@H]3O	25.3*	-6.6	-6.8	-16.9	7.7	6.4
Cc1ccnc2c1ccc1c(C)ccnc12	x	x	x	54.5*	81.5*	3.6
COc1ccc(OC)c(N(C(=O)c2ccco2)C(C(=O)NC2CCCC2)c2ccc(N3CCOCC3)cc2)c1 (stereo not drawn)	-0.4	2.3	24.8	-12.2	1.3	9.5
COc1ccc2cc(CNCCOCCOCCNCc3ccc4cc(OC)ccc4c3)ccc2c1	32.1*	x	x	-0.3	0.6	38.1
SMILES	PrPC TRFRET	BJeLR viability	DUSP3 inh	PrP UTR inh	PfHsp40 yeast	MazEF act
CC1=CC(=O)C=C(C)C1=NOc1ccccc1[N+](=O)[O-]	4.5	51.5*	9.4	-26.6	-0.1	12.5
Nc1cc2nc3ccccc3oc-2cc1=O	-9.7	x	26.9	-37.2	375.6*	-4.0
COc1cc(C=C2CN(C)C(=O)C2=O)ccc1O	-4.4	x	x	x	x	-22.5
CC(=O)c1ccc(NC(=S)N2CCN(CCN3C(=O)c4cccc5cccc(c45)C3=O)CC2)cc1	-4.9	2.9	55.4*	-4.0	0.0	-0.3
Cc1onc(-c2c(Cl)cccc2Cl)c1C(=O)N/N=C(\N)COc1ccc(Cl)cc1	13.4	-3.4	-10.9	1.9	599.0*	-1.0
CCN(CC)c1ccc(C=C2C(=O)OC3(CCCCC3)OC2=O)cc1	-12.5	2.4	29.8	-10.7	0.1	-398.6
CC1(C(=O)Nc2nnc(C(C)(C)C)s2)Cc2ccccc2C(=O)O1 (stereo not drawn)	4.0	0.7	52.7*	x	-1.6	6.3
Oc1[nH]c2ccccc2c1N=Nc1cccc(Cl)c1	-6.7	15.1	17.0	-53.2	x	362.1*
Cc1nc2ncccn2c1-c1csc(Nc2ccc(S(N)(=O)=O)cc2)n1	-11.7	-6.1	6.5	-15.1	-0.7	3.5
COc1ccc(S(=O)(=O)N(C)CC(=O)N2CCCC2)cc1OC	-0.8	4.0	53.3*	-23.9	-0.9	5.7
O=C(Nc1cccc(NC(=O)c2ccco2)c1)c1ccccc1	5.7	-1.1	57.6*	-14.7	0.7	14.2
COC(=O)Cn1c2ccc(OC)cc2c2nc3ccccc3nc21	0.1	-2.4	7.0	-13.9	-0.3	235.8*
CN(Cc1ccccc1)C(=O)c1cn(C)c2ccc(S(=O)(=O)N3CCCC3)cc2c1=O	-1.3	-5.2	51.2*	-6.8	-0.6	-17.9
C=CCn1c(O)c(N=Nc2ccccc2O)c2ccccc21	-1.4	x	x	-7.3	0.8	310.8*
Clc1cccc(CSc2ncn(-c3ccccc3)n2)c1	1.0	6.7	4.3	-30.0	31.1*	-6.0
CCN1/C(=C\c2ccc3cc(C)ccc3[n+]2CC)Sc2cc(C)c(C)cc21	-14.8	37.6	16.0	23.8	-4.3	82.2*
CNC(=S)N/N=C/c1ccc(-c2ccc(Cl)c([N+](=O)[O-])c2)o1	-15.0	1.1	11.0	-14.1	0.2	9.9
COc1cc(S(=O)(=O)NC2CCCCC2)ccc1Cl	-0.7	-6.4	16.1	12.1	91.1*	1.4
CC(=O)Nc1cccc(C(=O)/C=C/c2ccc(/C=C/C(=O)c3cccc(NC(C)=O)c3)cc2)c1	-5.1	81.1*	28.2	x	x	x
O=c1oc2ccccc2cc1-c1ccc(O)cc1	-9.6	-7.0	47.9	-76.6	2.3	-11.1
Cc1cc(N2CCC[C@@H]2C)nc2ccccc12	-6.5	x	x	x	x	x
COc1cc(C(=O)Nc2ccc3c(c2)nc(C)n3C)cc(OC)c1OC	8.2	31.7	4.1	-33.1	0.2	0.2
COc1ccccc1Cn1c(=S)[nH]c2cc(C(=O)NCCN(C)C)ccc2c1=O	-11.4	0.8	-16.2	7.2	-1.2	-1.1
Cn1nc([N+](=O)[O-])nc1Sc1nnc(-c2ccccc2)o1	6.6	56.4*	39.2	-28.1	0.3	10.7
O=[N+]([O-])c1ccc(/C=N/n2cnc3ccccc32)s1	-0.3	5.0	-3.9	-22.3	0.1	189.2*
COc1ccccc1CNC(=S)Nc1ccc(F)cc1	-0.9	-1.5	-3.8	-36.6	1.5	10.1
O=C(CCCSCCCC(=O)NN=Cc1ccccc1)NN=Cc1ccccc1	7.8	x	x	-16.2	0.8	8.2
